According to PubChem BioAssay AID1159580 (chemical genetic matrix, 2015):
Screen size: about 5,500 compounds; about 2,000 (36%) were called active. Another 18% or so got no clear call; they are omitted. Rule as the data show it: active = normalized growth mostly below about 0.91 (no sharp cut-off); inconclusive = no clear call, values can overlap the other calls; inactive = mostly above about 0.92. This is one part of the list.

Test: chemical genetic growth profiling, strain panel (AID 1159580);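 also: tested at 20 µM; growth read once vehicle control cultures reached saturation at 30 °C; 1 = growth at the plate median or of vehicle wells; lower values mean less growth of the strain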
Settings: S. cerevisiae deletion strains, growth OD

Measured: normalized growth

CC1=NS(=O)(=O)c2cc(Cl)ccc2N1
inactive: locus YAL021C, strain ccr4, hits give low values 0.919 | locus YAL026C, strain drs2, hits give low values 0.972 | locus YAL030W, strain snc1, hits give low values 0.987 | locus YAL040C, strain CLN3, hits give low values 1 | locus YBL061C, strain skt5, hits give low values 0.984 | locus YBR009C, strain hhf1, hits give low values 0.984 | locus YBR023C, strain chs3, hits give low values 0.971 | locus YBR171W, strain sec66, hits give low values 0.972 | locus YBR231C, strain swc5, hits give low values 0.995 | locus YBR279W, strain paf1, hits give low values 0.952 | locus YCL011C, strain gbp2, hits give low values 0.985 | locus YCL016C, strain dcc1, hits give low values 0.976 | locus YCL061C, strain MRC1 (second series), hits give low values 0.995 | locus YCL069W, strain vba3, hits give low values 0.967 | locus YCR088W, strain abp1, hits give low values 0.971 | locus YDL005C, strain med2, hits give low values 0.972 | locus YDL040C, strain nat1, hits give low values 0.958 | locus YDR001C, strain nth1, hits give low values 0.967 | locus YDR069C, strain doa4, hits give low values 0.937 | locus YDR137W, strain rgp1, hits give low values 0.957 | locus YDR150W, strain NUM1, hits give low values 1.01 | locus YDR159W, strain sac3, hits give low values 0.936 | locus YDR195W, strain ref2 0.899 | locus YDR297W, strain sur2, hits give low values 0.974 | locus YDR334W, strain swr1, hits give low values 0.936 | locus YDR335W, strain msn5, hits give low values 0.971 | locus YDR363W, strain ESC2, hits give low values 0.973 | locus YDR392W, strain spt3, hits give low values 0.971 | locus YEL003W, strain gim4, hits give low values 0.984 | locus YEL037C, strain rad23, hits give low values 0.944 | locus YEL061C, strain CIN8 (second series), hits give low values 0.972 | locus YER002W, strain NOP16, hits give low values 0.999 | locus YER015W, strain faa2, hits give low values 0.971 | locus YER016W, strain bim1, hits give low values 0.963 | locus YER111C, strain swi4, hits give low values 0.99 | locus YER155C, strain BEM2 (second series), hits give low values 0.994 | locus YFR010W, strain ubp6, hits give low values 0.946 | locus YGL167C, strain pmr1, hits give low values 0.95 | locus YGL173C, strain kem1, hits give low values 0.995 | locus YGL227W, strain vid30, hits give low values 0.967 | locus YGL240W, strain doc1, hits give low values 0.953 | locus YGL253W, strain hxk2, hits give low values 0.951 | locus YGR078C, strain PAC10, hits give low values 1.01 | locus YHR013C, strain ard1, hits give low values 0.925 | locus YHR027C, strain rpn1, hits give low values 0.977 | locus YHR030C, strain SLT2, hits give low values 0.96 | locus YHR079C, strain IRE1, hits give low values 0.969 | locus YHR142W, strain chs7, hits give low values 0.948 | locus YJL092W, strain hpr5, hits give low values 0.986 | locus YJL095W, strain BCK1 (second series), hits give low values 0.961 | locus YJL095W, strain BCK1, hits give low values 0.974 | locus YJL115W, strain asf1, hits give low values 0.948 | locus YJL129C, strain trk1, hits give low values 0.975 | locus YJL154C, strain vps35, hits give low values 0.989 | locus YJL164C, strain tpk1, hits give low values 0.977 | locus YJL166W, strain qcr8, hits give low values 0.963 | locus YJL187C, strain SWE1, hits give low values 0.979 | locus YJR066W, strain TOR1, hits give low values 0.948 | locus YJR075W, strain HOC1, hits give low values 0.991 | locus YKL160W, strain elf1, hits give low values 0.981 | locus YKR026C, strain gcn3, hits give low values 0.958 | locus YKR091W, strain srl3, hits give low values 0.969 | locus YLL001W, strain dnm1, hits give low values 0.969 | locus YLL026W, hits give low values 0.985 | locus YLL041C, strain sdh2, hits give low values 0.981 | locus YLR027C, strain aat2, hits give low values 0.975 | locus YLR113W, strain HOG1, hits give low values 0.951 | locus YLR221C, strain rsa3, hits give low values 0.986 | locus YLR258W, strain gsy2, hits give low values 0.971 | locus YLR262C, strain YPT6 (second series), hits give low values 0.961 | locus YLR320W, strain mms22, hits give low values 0.971 | locus YLR342W, strain FKS1, hits give low values 0.992 | locus YLR357W, strain rsc2, hits give low values 0.944 | locus YLR370C, strain arc18, hits give low values 0.963 | locus YLR384C, strain iki3, hits give low values 0.984 | locus YML120C, strain ndi1, hits give low values 0.98 | locus YMR058W, strain fet3, hits give low values 0.97 | locus YMR125W, strain sto1, hits give low values 0.955 | locus YMR129W, hits give low values 0.955 | locus YMR205C, strain PFK2, hits give low values 0.966 | locus YMR231W, strain pep5, hits give low values 0.963 | locus YMR307W, strain GAS1, hits give low values 0.993 | locus YNL071W, strain lat1, hits give low values 0.949 | locus YNL175C, strain NOP13, hits give low values 1 | locus YNL183C, strain NPR1, hits give low values 0.906 | locus YNL197C, strain WHI3, hits give low values 0.996 | locus YNL209W, strain ssb2, hits give low values 0.979 | locus YNL224C, strain SQS1, hits give low values 1 | locus YNL248C, strain rpa49, hits give low values 0.998 | locus YNL322C, strain KRE1 (second series), hits give low values 0.966 | locus YNL322C, strain KRE1, hits give low values 0.953 | locus YNR049C, strain mso1, hits give low values 0.974 | locus YOR001W, strain rrp6, hits give low values 0.958 | locus YOR070C, strain gyp1, hits give low values 0.99 | locus YOR080W, strain dia2, hits give low values 0.942 | locus YOR083W, strain WHI5 (second series), hits give low values 1.02 | locus YOR083W, strain WHI5, hits give low values 0.958 | locus YOR106W, strain vam3, hits give low values 0.983 | locus YOR231W, strain MKK1, hits give low values 0.978 | locus YOR265W, strain rbl2, hits give low values 0.975 | locus YOR270C, strain vph1, hits give low values 0.888 | locus YOR290C, strain snf2, hits give low values 0.965 | locus YPL051W, strain arl3, hits give low values 0.994 | locus YPL055C, strain LGE1, hits give low values 0.987 | locus YPL078C, strain atp4, hits give low values 0.985 | locus YPL106C, strain sse1, hits give low values 0.92 | locus YPL240C, strain hsp82, hits give low values 0.967 | locus YPL241C, strain CIN2, hits give low values 0.992 | locus YPL256C, strain CLN2, hits give low values 0.97
